Measurements reported in PubChem BioAssay (Tox21).
Records with an inconclusive call do not appear. Activity calls are given as the source filed them. Unless noted, calls follow the shape of the dose curve; as a rule, active = well fitted curve in the direction sought with a large enough effect in the repeat runs; inconclusive = weak or mixed curves; inactive = no such curve, though single readings can be large; an effect the other way counts as inactive or inconclusive.

Assays:
[1] = molecular target: Peroxisome proliferator-activated receptor gamma (Homo sapiens) (UniProt P37231); test: qHTS assay to identify small molecule antagonists of the peroxisome proliferator-activated receptor gamma (PPARg) signaling pathway (AID 743191; calls by dose curve; also: nearly all actives have a fitted effect of over 30% in size; also: potency is read from the fitted curve at half-maximal effect)
Outline: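 Beta-lactamase reporter under UAS control in HEK293H PPARg-bla cells; compound treatment 17 h at 37C. Read-out: fluorescence intensity after 1 h room-temperature incubation with LiveBLAzer B/G FRET substrate.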

[2] = qHTS assay to identify small molecule antagonists of the peroxisome proliferator-activated receptor gamma (PPARg) signaling pathway - cell viability counter screen (AID 743194); also: nearly all actives have a fitted effect of over 55% in size
Outline: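 Viability was measured as CellTiter-Glo luminescence in GeneBLAzer PPARg UAS-bla HEK293H cells. These cells had been exposed 17 h at 37 C to compounds together with rosiglitazone at 50 nM final, with the beta-lactamase readout taken in the same wells.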

[3] = qHTS assay for small molecule agonists of the antioxidant response element (ARE) signaling pathway (AID 743202; active = well fitted activation curve with a large enough effect in the signal ratio in the repeat runs, not every such curve was filed as active; the % refers to the signal ratio; also: potency is read from the fitted curve at half-maximal effect)
Outline: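 An ARE-responsive beta-lactamase gene stably integrated in HepG2 cells serves as reporter. After 5 h plating and 16 h compound incubation at 37 C, fluorescence of the B/G FRET substrate was measured.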

[4] = qHTS assay for small molecule agonists of the antioxidant response element (ARE) signaling pathway - cell viability counter screen (AID 743203; calls by dose curve; also: nearly all actives have a fitted effect of over 55% in size)
Outline: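 ARE-bla HepG2 cells were plated, rested 5 h at 37C/5% CO2, then exposed to compounds in DMSO for 16 h. Viability was read as CellTiter-Glo luminescence after 30 min at room temperature, in the same wells as the ARE screen.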

[5] = qHTS assay for small molecule activators of the heat shock response signaling pathway - cell viability counter screen (AID 743209); also: nearly all actives have a fitted effect of over 50% in size
Outline: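 HSE-bla HeLa cells plated overnight, then exposed to Tox21 compounds (23 nL in DMSO) for 5 h at 37 C. After the bla reporter read, CellTiter-Glo was added in the same wells and luminescence read after 30 min at room temperature.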

[6] = qHTS assay for small molecule activators of the heat shock response signaling pathway (AID 743210; active = well fitted activation curve with a large enough effect in the signal ratio in the repeat runs, with a control signal flat, not every such curve was filed as active; the % refers to the signal ratio;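 also: HeLa cells with beta-lactamase reporter driven by heat shock elements; series mostly up to about 63 µM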)
Outline: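 In HSE-bla HeLa cells, 5 h compound incubation (37 C) precedes addition of LiveBLAzer B/G substrate; after 2.5 h at room temperature, fluorescence intensity indicates reporter induction.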

[7] = qHTS assay to identify small molecule agonists of the peroxisome proliferator-activated receptor delta (PPARd) signaling pathway - cell viability counter screen (AID 743211); also: nearly all actives have a fitted effect of over 55% in size
Outline: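 PPARd-bla HEK293H cells (UAS-beta-lactamase reporter) were treated with compounds for 17 h at 37 C. Viability was then read in the same wells by CellTiter-Glo luminescence after 30 min at room temperature.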

[8] = molecular target: Peroxisome proliferator-activated receptor delta (Homo sapiens) (UniProt Q03181); test: qHTS assay to identify small molecule agonists of the peroxisome proliferator-activated receptor delta (PPARd) signaling pathway (AID 743212; calls by dose curve)
Outline: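 HEK293H UAS-bla reporter cells, human PPARd system; compounds delivered in DMSO after 5 h plating, then at 37 C. Beta-lactamase FRET read, 2 h RT substrate step.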

[9] = qHTS assay to identify small molecule antagonists of the peroxisome proliferator-activated receptor delta (PPARd) signaling pathway - cell viability counter screen (AID 743213); also: nearly all actives have a fitted effect of over 50% in size
Outline: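 PPARd-bla HEK293H cells were treated with compounds plus agonist L165041 (300 nM final) for 17 h at 37 C. Viability was then read in the same wells by CellTiter-Glo luminescence after 30 min at room temperature.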

[10] = molecular target: Bile acid receptor (Homo sapiens) (UniProt Q96RI1); test: qHTS assay to identify small molecule antagonists of the farnesoid-X-receptor (FXR) signaling pathway (AID 743217; active = well fitted inhibition curve with a large enough effect in the signal ratio in the repeat runs, not every such curve was filed as active; the % refers to the signal ratio)
Outline: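 FXR-UAS-bla HEK 293T cells (beta-lactamase reporter) given compound plus chenodeoxycholic acid (50 uM final), 16 h at 37C. LiveBLAzer B/G FRET substrate added for 2 h at room temperature; fluorescence read.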

[11] = qHTS assay to identify small molecule agonists of the farnesoid-X-receptor (FXR) signaling pathway - cell viability counter screen (AID 743218); also: nearly all actives have a fitted effect of over 45% in size
Outline: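 FXR-UAS-bla HEK 293T cells exposed to compounds for 16 h at 37C. Cytotoxicity read in the same wells by CellTiter-Glo luminescence after 30 min at room temperature, following the beta-lactamase FRET read.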

[12] = molecular target: Bile acid receptor (Homo sapiens) (UniProt Q96RI1); test: qHTS assay to identify small molecule agonists of the farnesoid-X-receptor (FXR) signaling pathway (AID 743220; active = well fitted activation curve with a large enough effect in the signal ratio in the repeat runs, not every such curve was filed as active; the % refers to the signal ratio)
Outline: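 Beta-lactamase reporter under UAS control in GeneBLAzer FXR HEK 293T cells (5000/well) measured with LiveBLAzer FRET substrate after 2 h at room temperature. Compound exposure lasted 16 h at 37C.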

[13] = qHTS assay to identify small molecule antagonists of the farnesoid-X-receptor (FXR) signaling pathway - cell viability counter screen (AID 743221; active = well fitted cell-killing curve with a large enough effect in the repeat runs, not every such curve was filed as active; also: nearly all actives have a fitted effect of over 50% in size)
Outline: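 FXR-UAS-bla HEK 293T cells were treated with test compounds plus chenodeoxycholic acid (50 uM final) for 16 h at 37 C. Cell viability in the same wells was then read as CellTiter-Glo luminescence after 30 min at room temperature.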

[14] = molecular target: Vitamin D3 receptor (Homo sapiens) (UniProt P11473); test: qHTS assay to identify small molecule agonists of the vitamin D receptor (VDR) signaling pathway (AID 743222; calls by dose curve)
Outline: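 VDR-bla cells plated 4 h at 37 C, then exposed to compounds for 16 h at 37 C. Beta-lactamase reporter activity measured by fluorescence after 2 h room-temperature loading with LiveBLAzer B/G FRET substrate.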

[15] = molecular target: Vitamin D3 receptor (Homo sapiens) (UniProt P11473); test: qHTS assay to identify small molecule antagonists of the vitamin D receptor (VDR) signaling pathway (AID 743223; active = well fitted inhibition curve with a large enough effect in the signal ratio in the repeat runs, not every such curve was filed as active; the % refers to the signal ratio)
Outline: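 VDR-bla cells were plated, incubated 4 h at 37C, then given compound and 1alpha,25-dihydroxyvitamin D3 (3 nM final). After 16 h at 37C, LiveBLAzer B/G FRET substrate was added for 2 h at room temperature and fluorescence read.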

[16] = qHTS assay to identify small molecule agonists of the vitamin D receptor (VDR) signaling pathway - cell viability counter screen (AID 743224); also: nearly all actives have a fitted effect of over 50% in size; also: potency is read from the fitted curve at half-maximal effect
Outline: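 VDR-bla cells, 4 h after plating, exposed to compounds for 16 h at 37C; viability then read in the same wells as CellTiter-Glo luminescence after 30 min at room temperature, following the bla FRET read.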

[17] = molecular target: Peroxisome proliferator-activated receptor delta (Homo sapiens) (UniProt Q03181); test: qHTS assay to identify small molecule antagonists of the peroxisome proliferator-activated receptor delta (PPARd) signaling pathway (AID 743215; active = well fitted inhibition curve with a large enough effect in the signal ratio in the repeat runs, not every such curve was filed as active; the % refers to the signal ratio;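 also: cells stimulated with agonist L165041 at 300 nM final during compound exposure; series mostly up to about 62 µM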)
Outline: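 PPARd-bla HEK293H cells (UAS-bla reporter) preincubated 5 h, then given compound plus 300 nM final L165041 agonist for 17 h at 37 C. Beta-lactamase activity read by LiveBLAzer B/G FRET substrate fluorescence after 2 h at room temperature.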

[18] = qHTS assay to identify small molecule that activate the aryl hydrocarbon receptor (AhR) signaling pathway - cell viability counter screen (AID 743086);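 also: HepG2 liver cells carrying the AhR DRE luciferase reporter; series mostly up to about 70 µM; nearly all actives have a fitted effect of over 45% in size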
Outline: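 Cytotoxicity counter screen: CellTiter-Fluor signal (30 min, 37 C) in 4000 HepG2 cells/well carrying the DRE-luciferase reporter, following 24 h compound exposure at 37 C.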

[19] = molecular target: Peroxisome proliferator-activated receptor gamma (Homo sapiens) (UniProt P37231); test: qHTS assay to identify small molecule agonists of the peroxisome proliferator-activated receptor gamma (PPARg) signaling pathway (AID 743094; active = well fitted activation curve with a large enough effect in the signal ratio in the repeat runs, not every such curve was filed as active; the % refers to the signal ratio)
Outline: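 GeneBLAzer PPARg UAS-bla HEK293H cells were plated, rested 5 h, then exposed to compounds for 17 h at 37C. Beta-lactamase activity was read by LiveBLAzer B/G FRET substrate fluorescence after 1 h at room temperature.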

Measured: Potency

Chain of Bile acid receptor (Homo sapiens) (Q96RI1 whole entry, looked up): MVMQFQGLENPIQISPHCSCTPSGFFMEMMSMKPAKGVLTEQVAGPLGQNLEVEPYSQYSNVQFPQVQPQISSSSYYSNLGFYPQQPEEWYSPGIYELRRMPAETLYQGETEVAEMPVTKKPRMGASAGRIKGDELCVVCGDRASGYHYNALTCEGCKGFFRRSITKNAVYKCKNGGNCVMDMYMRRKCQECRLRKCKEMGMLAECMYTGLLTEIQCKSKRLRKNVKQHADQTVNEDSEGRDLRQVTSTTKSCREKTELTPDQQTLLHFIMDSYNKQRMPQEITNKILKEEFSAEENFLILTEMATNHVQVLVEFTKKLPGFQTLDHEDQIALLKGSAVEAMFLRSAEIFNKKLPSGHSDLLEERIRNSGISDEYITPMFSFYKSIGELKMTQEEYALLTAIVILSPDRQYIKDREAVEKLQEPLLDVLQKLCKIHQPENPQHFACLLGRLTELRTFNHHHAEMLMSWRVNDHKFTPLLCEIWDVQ
Chain of Vitamin D3 receptor (Homo sapiens) (P11473 whole entry, looked up): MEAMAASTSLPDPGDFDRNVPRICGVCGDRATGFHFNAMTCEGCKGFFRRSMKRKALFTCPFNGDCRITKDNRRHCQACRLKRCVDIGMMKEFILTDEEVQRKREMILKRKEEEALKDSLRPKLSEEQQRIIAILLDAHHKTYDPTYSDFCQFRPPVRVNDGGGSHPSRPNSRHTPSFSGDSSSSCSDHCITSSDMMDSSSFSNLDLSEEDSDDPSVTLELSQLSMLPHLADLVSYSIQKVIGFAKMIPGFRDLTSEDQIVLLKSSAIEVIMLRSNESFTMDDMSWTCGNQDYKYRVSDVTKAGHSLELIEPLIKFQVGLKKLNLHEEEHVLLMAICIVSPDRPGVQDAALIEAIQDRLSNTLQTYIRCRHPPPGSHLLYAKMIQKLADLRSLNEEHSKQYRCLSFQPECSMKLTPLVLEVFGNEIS
Chain of Peroxisome proliferator-activated receptor gamma (Homo sapiens) (P37231 whole entry, looked up): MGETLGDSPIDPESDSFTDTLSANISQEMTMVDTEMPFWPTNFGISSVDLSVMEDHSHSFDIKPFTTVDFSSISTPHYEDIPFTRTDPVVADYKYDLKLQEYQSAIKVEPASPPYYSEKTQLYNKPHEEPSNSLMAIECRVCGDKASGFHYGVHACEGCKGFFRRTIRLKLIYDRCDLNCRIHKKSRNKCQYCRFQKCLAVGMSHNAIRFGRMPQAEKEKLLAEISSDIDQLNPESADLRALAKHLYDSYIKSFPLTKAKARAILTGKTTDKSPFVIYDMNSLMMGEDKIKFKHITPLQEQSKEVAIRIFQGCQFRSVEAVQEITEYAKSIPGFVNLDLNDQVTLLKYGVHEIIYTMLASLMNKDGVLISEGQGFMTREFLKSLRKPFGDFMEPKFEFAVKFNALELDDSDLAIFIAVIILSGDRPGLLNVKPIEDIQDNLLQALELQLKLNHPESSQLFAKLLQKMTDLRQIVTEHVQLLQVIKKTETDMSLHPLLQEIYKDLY
Chain of Peroxisome proliferator-activated receptor delta (Homo sapiens) (Q03181 whole entry, looked up): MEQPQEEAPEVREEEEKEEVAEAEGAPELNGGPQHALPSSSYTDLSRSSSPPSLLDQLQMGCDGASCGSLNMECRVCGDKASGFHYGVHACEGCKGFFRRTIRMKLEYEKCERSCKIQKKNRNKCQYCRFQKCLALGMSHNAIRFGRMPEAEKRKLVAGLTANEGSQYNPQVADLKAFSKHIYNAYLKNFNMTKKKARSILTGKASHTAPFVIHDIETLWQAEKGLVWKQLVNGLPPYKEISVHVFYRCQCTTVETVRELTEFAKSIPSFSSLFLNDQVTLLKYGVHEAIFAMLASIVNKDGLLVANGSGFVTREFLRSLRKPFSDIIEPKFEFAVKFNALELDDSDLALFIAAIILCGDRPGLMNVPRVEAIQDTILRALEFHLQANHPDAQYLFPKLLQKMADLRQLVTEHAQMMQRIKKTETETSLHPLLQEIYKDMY

CCOC(=O)c1cc(=O)c2c(OCC(COc3cccc4oc(C(=O)OCC)cc(=O)c34)OC(=O)[C@@H](N)CCCCN)cccc2o1
not listed: [17] | [18] | [19]
inactive: all other assays above

CC(Oc1c(Cl)cccc1Cl)C1=NCCN1 (centres undefined)
not listed: [3] | [6] | [8] | [10] | [12] | [17] | [18] | [19]
inactive: all other assays above

CN1CCN(N)CC1
not listed: [14] | [15] | [18] | [19]
inactive: all other assays above

CC1CN(c2ccccc2)NC1=O (centres undefined)
not listed: [2] | [3] | [4] | [7] | [10] | [15] | [16] | [19]
inactive: all other assays above

Cc1ccccc1C(=O)Nc1ccc(C(=O)N2CCCC(O)c3cc(Cl)ccc32)c(C)c1 (centres undefined)
not listed: [7] | [8] | [10] | [15] | [16] | [17] | [18] | [19]
inactive: all other assays above

Cc1onc(-c2ccccc2)c1C(=O)Cl
not listed: [4] | [8] | [15] | [17] | [18] | [19]
inactive: all other assays above

O=Cc1ccc(O)c(O)c1O
inactive: [2] | [4] | [10] | [11] | [12] | [13]
active: [3] 23.7 µM

CCCS(=O)c1ccc2nc(NC(=O)OC)[nH]c2c1 (centres undefined)
not listed: [1] | [3] | [10] | [15] | [17] | [18] | [19]
inactive: all other assays above

Cc1cc2c(s1)Nc1ccccc1N=C2N1CCN(C)CC1
not listed: [3] | [6] | [8] | [10] | [12] | [14] | [16] | [18]
inactive: all other assays above

CCc1cc2cc(OC)c(OC)cc2c(Cc2ccccc2)n1
inactive: [2] | [3] | [4] | [5] | [6] | [7] | [8] | [11] | [12] | [13]

Cc1nc(N)nc(N)c1-c1ccc(Cl)c(Cl)c1
inactive: [5] | [6] | [7] | [8] | [17] | [12]
active: [1] 1.88 µM | [16] 3.35 µM

CCN(CCCc1ccccc1)CCCc1ccccc1
not listed: [1] | [2] | [3] | [9] | [10] | [14]
inactive: all other assays above

Cc1c(N)cccc1N
not listed: [1] | [3] | [10] | [12] | [17] | [19]
inactive: all other assays above

CCCC(CCC)(C(=O)OCC)C(=O)OCC
not listed: [1] | [5] | [10] | [14] | [17] | [18] | [19]
inactive: all other assays above

O=C(CCCl)NCc1ccccc1
not listed: [5] | [8] | [10] | [11] | [12] | [16] | [18] | [19]
inactive: all other assays above

CC(C)NC[C@@H](O)COc1cccc2ccccc12
not listed: [1] | [3] | [7] | [8] | [9] | [17] | [19]
inactive: all other assays above

CCOc1ccc(NS(=O)(=O)c2ccc(N)cc2)nn1
not listed: [1] | [5] | [8] | [10] | [12] | [14] | [15] | [19]
inactive: all other assays above

Cc1ccc(C)c(N)c1
not listed: [1] | [3] | [6] | [10] | [14] | [15] | [17]
inactive: all other assays above
